Cycloheximide cs – counter-screen hit for Shiga toxin inhibitors, cycloheximide; cell reporter, cycloheximide protein synthesis inhibition counterscreen; max response, %; 300,000 compounds, 12% hits; in the data active means max response mostly above about 13%, no sharp cut-off; inactive means mostly below about 14%; further: read at 38.3 µM for the half of the compounds with a filed dose
Pf growth 96h – P. falciparum growth inhibition at 96 hours. 320,000 compounds, 6.9% hits. AID 504834. Potency, µM (doses to about 28.7 µM), most hits filed as inhibitors. P. falciparum luciferase reporter growth, 96 h
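Infected RBCs, 2% Hct / 0.05% parasitemia final; luciferase-reporter P. falciparum; cpd 96 h, 37 C, 5% CO2; luciferase detection reagent; luminescence.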
Pf growth 48h – inhibits P. falciparum growth in the first generation, 48 h | P. falciparum luciferase growth in erythrocytes, 48 h | Potency, µM (top dose mostly 28.7 µM), most hits filed as inhibitors | 310,000 compounds, 5.9% hits | AID 504832
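Firefly luciferase activity from engineered P. falciparum reports growth; inhibitors lower the luminescent signal. Cultures contained 2% hematocrit erythrocytes at 0.1% final parasitemia.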
SARS PLpro yeast – SARS-CoV PLP inhibition in yeast. S. cerevisiae expressing SARS-CoV PLpro, growth rescue. Potency, µM (top dose mostly 32.9 µM), most hits filed as activators. AID 485353. 330,000 compounds, 0.19% hits; calls by dose curve; further: nearly all actives have a fitted effect of over 55% in size
AMA1-RON2 inh – inhibitors of Plasmodium falciparum AMA1-RON2 interaction; AlphaScreen AMA1-biotinylated RON2 peptide binding; Potency, µM (series often up to 58.2 µM), actives largely listed as inhibitors; 360,000 compounds, 0.2% hits; AID 720542; further: nearly all actives have a fitted effect of over 45% in size
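AMA1 (3D7) with his tag at 25 nM final met compounds first, then biotinylated RON2 peptide at 25 nM; detection used donor plus acceptor beads, 10 µg/mL apiece, read by AlphaScreen after 30 min at room temperature.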
Shiga toxin inh – inhibitors of Shiga toxin in Vero cells. Vero cells, Shiga toxin protein synthesis inhibition reporter. inhibition, % at 38.7 µM. 290,000 compounds, 9.2% hits; in the data active means inhibition mostly above about 28%, no sharp cut-off; inactive means mostly below about 43%
Each line names hits and unclear results; the compound was inactive in the other large screens. Rows were chosen to be rich in hits. Some 19% of all compounds tested hit in one or more screens of this group. Unless noted, the call rests on the fitted dose curve; in most records, active means well fitted curve in the direction sought with a large enough effect; inconclusive means small, poorly fitted or top-dose-only effect, or another doubt; inactive means no such curve, though single readings can be large; an effect the other way counts as inactive or inconclusive.

COc1cc(/C=C/C(=O)OCC(=O)Nc2ccc3c(c2)OCCO3)ccc1OCC#N	none
CC1(OC(=O)C2CCCC2)C(=O)C=C2C=C(c3ccsc3)N(CC3CC3)C=C2C1=O (stereo not drawn)	Pf growth 96h inconclusive, Pf growth 48h inconclusive
COc1ccc(-c2noc(CN3CCCC(OCc4ccccn4)C3)n2)cc1 (stereo not drawn)	Pf growth 96h inconclusive, Pf growth 48h inconclusive
O=C1CCCCC1C(=O)c1cn(-c2ccc(Cl)c(Cl)c2)nn1 (stereo not drawn)	Pf growth 96h inconclusive
O=C(CSc1ncnc2ccccc12)c1ccc2c(c1)OCCO2	Cycloheximide cs 45.9, Shiga toxin inh 185.4
O=C(N/N=C/c1ccc(O)cc1)/C(=C/c1ccccc1)CCO	Cycloheximide cs 14.0, Pf growth 96h inconclusive, Pf growth 48h 13.1µM
COc1ccc(Cn2ccnc2SCC(=O)Nc2ccccc2OC)cc1	Pf growth 96h inconclusive, Pf growth 48h inconclusive
Nc1ccn([C@@H]2O[C@H](CNCc3ccc(Oc4cc(-n5cccn5)ncn4)cc3)[C@@H](O)[C@H]2O)c(=O)n1	none (no result: Cycloheximide cs, Pf growth 96h, Pf growth 48h, SARS PLpro yeast, Shiga toxin inh)
Clc1ccc(C2[C@H]3CN(Cc4cccnc4)[C@H](c4ccccc4)C34CC2(c2cccnc2)C4)cn1 (stereo partly drawn)	Pf growth 96h 4.7µM, Pf growth 48h 10µM
COCCNC(=O)c1ccc2c3n(nc2c1)-c1ccc(C)cc1CO3	Cycloheximide cs 59.4, Shiga toxin inh 134.1
COc1ccc2nc3cccc(OC)c3nc2c1	Cycloheximide cs 43.6, Pf growth 96h inconclusive, Pf growth 48h inconclusive, Shiga toxin inh 62.8
Cn1c(=O)n(CC(=O)Nc2ccccc2)c2ccccc21	Pf growth 96h inconclusive
CC(=O)c1c(C)nc(-c2ccccc2)nc1N	Cycloheximide cs 29.3, Shiga toxin inh 58.5
COc1ccccc1NS(=O)(=O)c1cc(NC(=O)C2CCCO2)ccc1C (stereo not drawn)	none (no result: Cycloheximide cs, Pf growth 96h, Pf growth 48h, Shiga toxin inh)
O=C(Cc1ccccc1[N+](=O)[O-])Nc1ccc2c(c1)OCO2	Cycloheximide cs 17.4, Pf growth 96h inconclusive
Cn1c(NC(=O)c2ccco2)c(-c2ccccc2)c(=O)c2ccccc21	none
CCCSc1ccc(-c2nn(-c3ccccc3)cc2/C=C(/C#N)C(=O)N2CCOCC2)cc1	Cycloheximide cs 16, Pf growth 96h inconclusive, Pf growth 48h inconclusive
CCn1c(CC(=O)Nc2cccc(OC)c2)nnc1SCC(=O)N1CCN(c2ccccc2)CC1	none
CC(C)CC(C(=O)NCC1CCCO1)N(C(=O)Cn1nnc(-c2ccc(F)cc2)n1)c1ccccc1F (stereo not drawn)	Pf growth 48h inconclusive
CCOC(=O)c1sc(C)c2c1NC(c1ccc(N(C)C)cc1)NC2=O (stereo not drawn)	Pf growth 96h inconclusive, Pf growth 48h inconclusive
Cc1ccc(-c2cc(N)n(-c3ccc(C)cc3)n2)cc1	Cycloheximide cs 31, Shiga toxin inh 57
Cc1ccccc1C(=O)Nc1nnc(S(=O)(=O)N2CCCCCC2)s1	none
CC(C)CC(=O)NC(=S)Nc1cccc(NC(=O)c2ccccc2Cl)c1	none (no result: Pf growth 96h)
COc1ccccc1NC(=O)Nc1ccc2c(c1)OCCO2	Cycloheximide cs 24.0, AMA1-RON2 inh inconclusive, Shiga toxin inh 122.0
C/C(=N\NC(=O)C(c1ccccc1)c1ccccc1)c1ccc(O)cc1	Pf growth 96h inconclusive, Pf growth 48h inconclusive
CC1Cc2cc(/C(O)=C3/C(=O)C(=O)N(Cc4ccco4)C3c3cccs3)ccc2O1 (stereo not drawn)	Cycloheximide cs 45.8, Shiga toxin inh 86.7
CCOC(=O)Cn1nc2oc(=O)c(CCN3CCN(c4ccccc4OC)CC3)c(C)c2c1C	none (no result: Cycloheximide cs, Pf growth 96h, Pf growth 48h, SARS PLpro yeast, Shiga toxin inh)
CC1CC(C)(C)CC2(C1)NC(=S)N(c1ccccc1)N2 (stereo not drawn)	none (no result: Pf growth 48h)
CCOC(=O)c1c(C)oc2ccc(OC(=O)COc3c(F)c(F)c(F)c(F)c3F)cc12	none
Cc1cc(-c2nc3cccnc3s2)ccc1NS(=O)(=O)c1cccs1	Cycloheximide cs 47.8, Shiga toxin inh 137.8
Cc1cc(C)cc(N=Cc2[nH]c3ccc(Br)c(Cl)c3c2O)c1	Pf growth 96h inconclusive, Pf growth 48h 1.5µM, SARS PLpro yeast inconclusive
N#CC1(NC(=O)CSc2nnc3n2CCCCC3)CCCCC1	none (no result: Cycloheximide cs, Pf growth 96h, Pf growth 48h, Shiga toxin inh)
O=C(O)c1cccc(NC(=O)c2cccc(NC(=O)C3CCCO3)c2)c1 (stereo not drawn)	none (no result: Pf growth 96h)
O=C(CC1COc2ccccc2O1)NCc1ccccc1 (stereo not drawn)	none (no result: Pf growth 96h)
Cc1nn(C)cc1C(C)NC(=O)c1cc(COc2ccc(F)c(F)c2)on1 (stereo not drawn)	Cycloheximide cs 33, Pf growth 96h inconclusive, Pf growth 48h inconclusive
COc1cc(C2c3c(-c4ccccc4O)n[nH]c3C(=O)N2Cc2ccco2)cc(OC)c1OC (stereo not drawn)	Pf growth 96h 7.38µM, Pf growth 48h 11.7µM
CCOC1=C2[C@@H](CN(S(=O)(=O)c3ccc(C)cc3)[C@H]2c2cccc3ccccc23)[C@H]2C(=O)N(C3CCCCC3)C(=O)[C@H]2C1	none (no result: Cycloheximide cs, Pf growth 96h, Pf growth 48h, SARS PLpro yeast, Shiga toxin inh)
O=C(Cn1ccc([N+](=O)[O-])n1)Nc1nc2ccccc2s1	Pf growth 96h inconclusive, Shiga toxin inh 86.3
COc1ccccc1Nc1nnc(SCC(=O)c2cc(C)n(CC3CCCO3)c2C)s1 (stereo not drawn)	Pf growth 96h 4.7µM, Pf growth 48h 10µM
Cc1ccc(S(=O)(=O)N2CCN(C(=O)N(C)C)CC2)cc1C	none (no result: Pf growth 96h)
Cc1nc(NC(=S)NC(=O)c2ccccc2)sc1C	Cycloheximide cs 39, Shiga toxin inh 69
S=C(NN=C(c1ccccc1)c1ccccn1)N(Cc1ccccn1)Cc1ccccn1	AMA1-RON2 inh 11µM (no result: Cycloheximide cs, Pf growth 96h, Pf growth 48h, SARS PLpro yeast, Shiga toxin inh)
O=C1Nc2ccccc2N=C(c2ccccc2)C1N1CCOCC1 (stereo not drawn)	none
Cc1cc(C=C2C(=O)c3ccccc3C2=O)c(C)n1-c1cccc(C(=O)O)c1	Cycloheximide cs 43, Pf growth 48h inconclusive, Shiga toxin inh 104
COc1ccc(C(CNC(=O)c2cccc(S(=O)(=O)N3CCc4ccccc43)c2)N(C)C)cc1 (stereo not drawn)	none (no result: Cycloheximide cs, Pf growth 96h, Pf growth 48h, Shiga toxin inh)
CCn1c(SC(C)C(=O)NC2CCCc3ccccc32)nnc1-c1cccs1 (stereo not drawn)	Pf growth 96h 17µM (no result: Pf growth 48h)
Cc1c(Cl)cccc1NC(=S)N1CCN(C(=O)C2CCCO2)CC1 (stereo not drawn)	none
CC(=O)Nc1nnc(COc2ccc(Cl)cc2)s1	Cycloheximide cs 57, Shiga toxin inh 92
Cc1ccc(-c2nc(NC(=O)CSc3ncn[nH]3)ns2)cc1	Cycloheximide cs 16, Shiga toxin inh 59
C=CCOC(=O)/C=C/C(=O)NC(N)=O	Pf growth 48h inconclusive
O=C(COC(=O)c1cccs1)NC1CCCC1	Cycloheximide cs 19.5, Pf growth 96h inconclusive
O=C(Nc1cccc(Cl)c1)Nc1cc(S(=O)(=O)N2CCCCC2)ccc1Cl	Pf growth 96h 2.9µM, Pf growth 48h inconclusive

High-throughput results (PubChem BioAssay)
